An excerpt weighted towards active compounds, which were near 19% of everything screened.
HT1080 IDH1KD tx: kills HT-1080 cells with IDH1 knockdown; HT-1080 IDH1 knockdown viability, ATP luminescence, 48 h; Potency, µM (titrated, usually from 46.1 µM), for inactives: at the top dose activity, negative = toxicity, most hits filed as cytotoxic; 2% of 360,000 active;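 note: potency is the fitted concentration of half-maximal effect; 0% = DMSO wells and -100% = cell-free medium wells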
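Cytotoxicity counter-line: IDH1KD HT-1080, 48 h, CellTiter-Glo. Curves classed by r2, magnitude and activity.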
TDP1 cell noCPT: qHTS for Inhibitors of human tyrosyl-DNA phosphodiesterase 1 (TDP1): qHTS in cells in absence of CPT | 15% of 420,000 active | DT40 Tdp1-/- hTDP1 cells, no CPT, ATP luminescence, 48 h | Potency, µM (highest dose often 46.2 µM), for inactives: top-dose activity change, negative = growth inhibition, most hits filed as inhibitors; note: potency is the fitted concentration of half-maximal effect; nearly all actives have a fitted effect of over 55% in size
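A cellular qHTS used chicken DT40 cells lacking endogenous Tdp1 but carrying stably transfected human TDP1. Compounds were applied without camptothecin, and cell growth kinetics were judged by ATP-dependent luminescence after ≥48 hr.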
TDP1 cell CPT: DT40-hTDP1 cell growth loss with CPT; Potency, µM (highest dose often 46.2 µM), for the others: at the top dose activity change, negative = growth inhibition, usual class: inhibitors; 12% of 420,000 active; chicken DT40 Tdp1-/-;hTDP1 cells + 20 nM CPT, ATP luminescence, 48 h; note: potency is the fitted concentration of half-maximal effect; nearly all actives have a fitted effect of over 55% in size
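Cell growth measured by CellTiter-Glo luminescence after a minimum 48 h, 37 C compound exposure with 20 nM CPT in Tdp1-knockout DT40 cells stably expressing hTDP1, seeded 400/well; qHTS titration format.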
ELG1 DNA repair: ELG1-dependent DNA repair inhibition; 2.3% of 330,000 active; Potency, µM (highest dose often 46.1 µM), for the others: at the top dose activity change, negative = inhibition, most hits filed as inhibitors; AID 504467; HEK293T ELG1-luciferase reporter, luminescence, 16 h; DNA damage induced by 5-fluorouridine; note: potency is the fitted concentration of half-maximal effect; nearly all actives have a fitted effect of over 55% in size
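DMSO vehicle served as the neutral condition. Each well held 2,000 cells given 5-fluorouridine plus compound; after 16 hr at 37 °C/5% CO2, ONE-Glo was added and luciferase measured 30 min later.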
HT1080-NT tox: kills 2HG-producing HT-1080-NT fibrosarcoma cells | HT-1080-NT fibrosarcoma viability, CellTiter-Glo ATP luminescence, 48 h | Potency, µM (highest dose often 46.1 µM), without a hit: top-dose activity, negative = less viability, actives largely listed as cytotoxic | 1.6% of 360,000 active;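 note: NT is the 2HG producing partner of a matched IDH1 knockdown line; potency is the fitted concentration of half-maximal effect; 0% = DMSO-treated cells and -100% = media-only wells without cells; nearly all actives have a fitted effect of over 55% in size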
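Luminescent CellTiter-Glo readout after 48 hours of compound exposure at 37 degrees C defined viability of HT-1080-NT cells. Activity was normalized to DMSO wells and cell-free media wells; concentration-response curves were fitted and assigned curve classes.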
IL1B secr inh: blocks inflammasome-driven IL-1 beta release. activity change, % at 57.5 µM. THP-1 LPS/ATP IL-1B secretion, AlphaLISA, 16 h; stronger effect = lower value. AID 743279. 4.7% of 360,000 active; in the data active = activity change below about -50%; inconclusive = mostly about -30% to -49%
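THP-1 cells pretreated 1 hr with compounds (up to 57.5 uM final), then stimulated with LPS (250 ng/mL final) plus ATP (1.25 mM final); secreted IL-1B measured by AlphaLISA after 16 hr, decreased signal indicating inhibition.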
An asterisk follows results filed as active; u = inconclusive; x = no result given; [ ] = dose if it differs, or a comment. Unless noted, calls come from the whole dose curve; as a rule, active = well fitted curve in the direction sought with a large enough effect; inconclusive = small, poorly fitted or top-dose-only effect, or another doubt; inactive = no such curve, though single readings can be large; an effect the other way counts as inactive or inconclusive. Unless noted, % is set by controls: 0 for no effect and ±100 for the full control effect.

SMILES	HT1080 IDH1KD tx	TDP1 cell noCPT	TDP1 cell CPT	ELG1 DNA repair	HT1080-NT tox	IL1B secr inh
Cc1ccc2oc(-c3ccc(C)c(NC(=O)c4ccc(N5CCC(C)CC5)c([N+](=O)[O-])c4)c3)nc2c1	x	0.2%	-3.8%	x	x	x
CC1CCCCC1NC(=S)Nc1ccc(SC(F)F)cc1 (stereo unspecified)	u	u	u	u	u	-80.2*
O=C(c1ccccn1)N1CCCC(N2CCN(c3cccc(C(F)(F)F)c3)CC2)C1 (stereo unspecified)	-4.5%	14.6µM*	u	1.8%	-9.6%	7.0
O=[N+]([O-])c1cccc(-c2noc(-c3cccs3)n2)c1	4.6%	-3.7%	15.8%	u	6.2%	20.6
CNS(=O)(=O)c1ccc(NC(=O)C2c3ccccc3Oc3ccccc32)cc1	-22.1%	-14.1%	-15.3%	7.6%	-6.8%	9.5
Cc1ccc(C2CC2c2n[nH]c(=S)n2-c2cccc(Cl)c2)cc1 (stereo unspecified)	-14.9%	23.1µM*	u	-1.3%	-11.3%	31.4
CC(=O)c1ccc(Nc2nc3ccccc3nc2NS(=O)(=O)c2cccs2)cc1	-2.3%	9.2µM*	14.6µM*	11.6µM*	-0.1%	-0.7
CC(C)(C)c1ccc(/C=C(\C#N)C(=O)NC2CC2)cc1	u	u	3.4%	x	u	x
CCCCNC(=O)C(CC)Sc1nnc(-c2cccc(F)c2)c(-c2cccc(F)c2)n1 (stereo unspecified)	x	u	16.4µM*	x	x	x
COc1ccc(-c2cc(C(F)(F)F)nc(S(=O)(=O)CCCC(=O)Nc3cc(C)on3)n2)cc1OC	20.6µM*	1.16µM*	0.731µM*	u	16.4µM*	-110.2*
Cc1ncc2c(c1CNC(=O)c1ccc3c(c1)OCO3)CCN(C(=O)c1cc3ccccc3o1)C2	x	u	1.9%[9.04 µM]	x	x	x
O=C(Nc1ccccc1N1CCCC1)c1cc2ccccc2o1	0.6%	u	u	u	6.3%	0.0
CNC(=O)c1c(NC(=O)/C=C/c2ccccc2Cl)sc2c1CCC2	x	-25.3%	-2.6%	x	x	x
O=C(/C=C/Nc1ccccc1)c1ccccc1	-13.7%	-6.4%	-24.8%	u	-12.4%	11.6
O=C1C(=O)N(Cc2ccncc2)C(c2ccccc2F)/C1=C(\O)c1ccc2c(c1)OCCO2 (stereo unspecified)	8.5%	16.7%	-14.7%	17.1%	4.7%	-6.5
Cc1cccc(N2CCN(C(=O)c3ccc4c(Cl)c5c(nc4c3)CCCC5)CC2)c1C	x	u	18.4µM*	x	x	x
NNC(=O)c1[nH]c2ccc(Cl)cc2c1-c1ccccc1	u	20.6µM*	u	16.4µM*	u	26.5
Oc1c(Br)cc(/C=N/Nc2ccc(Cl)nn2)cc1Br	-10.0%	u	8.5%	-9.6%	-0.6%	12.8
O=C(Nc1ccccc1F)C1CCCN1S(=O)(=O)c1ccc(Cl)cc1 (stereo unspecified)	1.1%	-10.5%	-21.4%	-5.6%	-8.7%	-0.6
CC(C)NC(=O)CCN1C(=O)c2ccccc2Sc2ncccc21	4.9%	25.4%	-8.6%	-3.8%	6.9%	0.0
CCOc1ccc(C(=O)NC(=S)Nc2cccc(S(=O)(=O)NC3=NCCC3)c2)cc1	1.03µM*	0.82µM*	0.82µM*	7.5%	0.461µM*	0.0
Nc1ccc(CC(N)c2csc(Nc3cc(Oc4ccccc4)ncn3)n2)cc1 (stereo unspecified)	u	23.1µM*	u	x	u	-85.3*
CCOC(=O)c1cccc(NC(=O)c2cc3ccccc3o2)c1	1.8%	u	8.2µM*	u	-0.3%	-7.4
CN1CCN(c2nc(-c3ccoc3)nc3ccccc23)CC1	x	-14.1%	2.9%	x	x	x
CNS(=O)(=O)c1cccc(C(=O)OCC(=O)c2cc(C)n(-c3ccc4c(c3)OCO4)c2C)c1	-9.8%	-28.7%	-11.3%	-14.9%	-4.7%	9.6
SMILES	HT1080 IDH1KD tx	TDP1 cell noCPT	TDP1 cell CPT	ELG1 DNA repair	HT1080-NT tox	IL1B secr inh
Cc1ccccc1NC(=O)CSc1nnc(-c2ccccc2)n1-c1ccccc1	-5.5%	u	-74.6%	2.0%	-5.5%	-28.8
COc1ccc2c(CNCc3ccc(Cl)cc3)c(C(=O)O)n(Cc3ccccc3C)c2c1	x	1.16µM*	2.31µM*	x	x	x
Cc1cc(C)n(-c2cccc(F)n2)n1	10.7%	-7.7%	3.2%	6.0%	7.3%	33.0
CCc1nc(Nc2cccc(F)c2)c2oc3ccccc3c2n1	-15.7%	u	u	-10.9%	-1.7%	18.5
COc1ccc(NC(=O)C2(c3cccs3)CCOCC2)cc1	16.7%	2.6%	-1.7%	-1.8%	-0.5%	37.2
NC(=O)c1nn(CC(=O)Nc2cccc(S(=O)(=O)N3CCCC3)c2)c(=O)c2ccccc12	1.7%	-0.7%	-25.7%	-17.0%	3.7%	15.4
CCCCCCCCN1C(=O)[C@H](CC(=O)NCCCOC)C[C@@]2(C(=O)OC)CC(C)(C)CC=C12	u	14.6µM*	u	x	u	-15.1
O=C(NNC(=S)NC(=O)c1ccco1)c1ccc(NC(=O)c2ccccc2)cc1	-8.7%	20.6µM*	16.4µM*	14.6µM*	-7.4%	36.0
O=C(/C=C/c1ccc(F)cc1)NCCCN1CCN(CCCNC(=O)/C=C/c2ccc(F)cc2)CC1	-5.3%	25.9µM*	u	-1.9%	-5.5%	-26.3
CN(C)c1ccc(/C=C2\c3ccccc3-c3ccc(N(C)C)cc32)cc1	x	u	-3.9%	x	x	x
CCOc1ccc(-c2ccc(NS(=O)(=O)c3cc(C)c(C)cc3C)cc2)nn1	x	18.4µM*	23.1µM*	x	x	x
Oc1ccc(Oc2ccc3c(C(F)(F)F)cc(C(F)(F)F)nc3n2)cc1	-5.8%	18.4µM*	14.6µM*	18.4µM*	-2.1%	-7.4
O=C(c1ccco1)N1CCN(CCCCOc2cccc3ccccc23)CC1	-9.8%	u	18.4µM*	4.9%	-6.9%	0.0
Cc1ccc(C)c(OCC(=O)N/N=C/c2c(C)nn(-c3ccccc3)c2Cl)c1C	4.2%	7.31µM*	14.6µM*	-0.1%	12.0%	60.8
Cc1cccc(N(Cc2ccccc2)C(=O)c2cc(S(=O)(=O)N3CCOCC3)ccc2Cl)c1	-21.0%	14.6µM*	14.6µM*	u	-21.0%	u
O=C1NCCN(Cc2ccc(F)cc2)C1=O	x	0.4%	-0.2%	x	x	x

From PubChem
